14-3-3 Bad inh: disrupts binding of bovine 14-3-3 zeta to phospho-Bad peptide. inhibition, % at 21.7 µM. TR-FRET 14-3-3zeta/Dy647-pBad peptide displacement, 1 h. actives 0.71% (n = 220,000);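 active = inhibition above about 70%, limit read from the data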
Bim-Mcl-1: disrupts Bim peptide binding to human Mcl-1; Q07820; Bead-based flow cytometry, Bim peptide-Mcl-1 binding; inhibition, % at 10 µM; actives 0.1% (n = 190,000); in the data active = inhibition above about 40%
Target sequence (Q07820 whole entry, looked up): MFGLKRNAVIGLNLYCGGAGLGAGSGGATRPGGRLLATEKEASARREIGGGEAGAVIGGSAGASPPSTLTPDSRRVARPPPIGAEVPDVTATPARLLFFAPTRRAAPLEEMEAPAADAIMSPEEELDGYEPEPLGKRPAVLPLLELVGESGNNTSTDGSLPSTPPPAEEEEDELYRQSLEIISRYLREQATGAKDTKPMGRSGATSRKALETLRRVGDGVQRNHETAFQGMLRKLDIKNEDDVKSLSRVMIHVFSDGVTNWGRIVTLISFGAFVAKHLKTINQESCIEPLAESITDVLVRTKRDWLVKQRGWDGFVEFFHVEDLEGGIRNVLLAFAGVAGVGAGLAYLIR
Mcl1 Bid PPI: Mcl-1/Bid interaction inhibition | TR-FRET Mcl-1/Bid-Dy647 peptide binding, 1536-well | actives 0.97% (n = 220,000) | Q07820 | inhibition, % at 21.7 µM | AID 1021;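 active = compounds that cut the binding signal by more than half at the single screening dose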;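 also: His-tagged Mcl-1 with europium anti-His antibody binding Bid BH3 peptide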
NCF1 inh: inhibitors of human p47phox binding; P14598; p47phox/p22phox peptide binding, fluorescence polarization, 2 h; inhibition, % at 24.7 µM; actives 0.53% (n = 220,000);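 active = inhibition above about 30%, limit read from the data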
Target sequence (P14598 whole entry, looked up): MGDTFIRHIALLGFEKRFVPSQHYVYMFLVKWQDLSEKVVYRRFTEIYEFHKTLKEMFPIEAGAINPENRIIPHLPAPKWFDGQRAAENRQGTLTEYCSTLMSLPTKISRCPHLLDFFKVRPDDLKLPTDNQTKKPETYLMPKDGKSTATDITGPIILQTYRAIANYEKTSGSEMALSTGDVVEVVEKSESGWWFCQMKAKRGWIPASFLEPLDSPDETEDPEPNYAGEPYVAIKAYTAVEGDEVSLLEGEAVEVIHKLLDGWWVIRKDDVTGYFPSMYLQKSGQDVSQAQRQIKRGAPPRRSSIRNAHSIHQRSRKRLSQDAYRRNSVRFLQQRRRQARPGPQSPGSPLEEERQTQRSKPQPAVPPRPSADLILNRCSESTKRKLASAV
Mcl1 Noxa PPI: Mcl-1/Noxa interaction inhibition | Q07820 | actives 1.5% (n = 220,000) | AID 1022 | inhibition, % at 21.7 µM | TR-FRET Mcl-1/Noxa peptide binding, 2 h;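 active = compounds that cut the protein-peptide binding signal by more than 50% relative to plate controls in a single-dose test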;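 also: His-tagged Mcl-1 with rhodamine Noxa BH3 peptide and terbium anti-His antibody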
m-calpain inh: calpain II (pig) inhibition; purified calpain II, fluorogenic peptide substrate, 30 min; inhibition, % at 16 µM; actives 0.37% (n = 220,000); AID 1236;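 active = inhibition above about 50%, limit read from the data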
A number is an active result. A selection: hits, their analogues and other compounds. The true share with any hit is near 3.4%.

How did COc1ccc(CNC(=O)COC(=O)/C=C/c2cccc(Br)c2)cc1 do in these assays?
14-3-3 Bad inh: inactive; Bim-Mcl-1: inactive; Mcl1 Bid PPI: inactive; NCF1 inh: inactive; Mcl1 Noxa PPI: inactive; m-calpain inh: inactive

What do the screens show for `CCOc1ccc(NC(N)=O)cc1OCC`?
14-3-3 Bad inh: inactive; Bim-Mcl-1: inactive; Mcl1 Bid PPI: inactive; NCF1 inh: inactive; Mcl1 Noxa PPI: inactive; m-calpain inh: inactive

Results for COc1cccc(NC(=O)CSc2nc(N)cc(N)n2)c1 ?
14-3-3 Bad inh: inactive; Bim-Mcl-1: inactive; Mcl1 Bid PPI: inactive; NCF1 inh: inactive; Mcl1 Noxa PPI: inactive; m-calpain inh: inactive

Results for C=CCn1c(CCCNC(=O)c2ccccc2OC)nc2ccccc21 ?
14-3-3 Bad inh: inactive; Bim-Mcl-1: inactive; Mcl1 Bid PPI: inactive; NCF1 inh: inactive; Mcl1 Noxa PPI: inactive; m-calpain inh: 81.3

What do the screens show for `COc1ccc(C=O)cc1Cn1ccnc1C`?
14-3-3 Bad inh: inactive; Bim-Mcl-1: inactive; Mcl1 Bid PPI: inactive; NCF1 inh: inactive; Mcl1 Noxa PPI: inactive; m-calpain inh: inactive

What do the screens show for `O=C1Nc2ccccc2/C1=C/c1cnc(-c2ccccc2)[nH]1`?
14-3-3 Bad inh: inactive; Mcl1 Bid PPI: inactive; NCF1 inh: inactive; Mcl1 Noxa PPI: 65.1; m-calpain inh: inactive

How did CCOc1cc(/C=C2/NC(=O)N(Cc3ccccc3F)C2=O)ccc1O do in these assays?
14-3-3 Bad inh: inactive; Bim-Mcl-1: inactive; Mcl1 Bid PPI: inactive; NCF1 inh: inactive; Mcl1 Noxa PPI: inactive; m-calpain inh: inactive

Results for CC1CC(CN)CC(CO)C1 (stereo unspecified) ?
14-3-3 Bad inh: inactive; Bim-Mcl-1: inactive; Mcl1 Bid PPI: inactive; NCF1 inh: inactive; Mcl1 Noxa PPI: inactive; m-calpain inh: inactive

What do the screens show for `CC(=O)Nc1ccc(N=Cc2c(O)c(C(=O)Nc3ccccc3)cc3ccccc23)cc1`?
14-3-3 Bad inh: inactive; Bim-Mcl-1: inactive; Mcl1 Bid PPI: 70.6; NCF1 inh: inactive; Mcl1 Noxa PPI: 84.4; m-calpain inh: inactive

Results for Cc1cc(NC(=O)CSc2nnc(C3COc4ccccc4O3)n2N)no1 (stereo unspecified) ?
14-3-3 Bad inh: inactive; Mcl1 Bid PPI: inactive; NCF1 inh: 44.0; Mcl1 Noxa PPI: inactive; m-calpain inh: inactive

What do the screens show for `Cc1ccc(-c2cc(-c3ccc4c(c3)OCO4)c(C#N)c(N)n2)o1`?
14-3-3 Bad inh: inactive; Bim-Mcl-1: inactive; Mcl1 Bid PPI: 80; NCF1 inh: inactive; Mcl1 Noxa PPI: 59; m-calpain inh: inactive

What do the screens show for `Cc1ccc(S(=O)(=O)Nc2cccc(-c3cn4ccsc4n3)c2)cc1`?
14-3-3 Bad inh: inactive; Bim-Mcl-1: inactive; Mcl1 Bid PPI: inactive; NCF1 inh: inactive; Mcl1 Noxa PPI: inactive; m-calpain inh: inactive

What do the screens show for `O=C1C=CC(=O)N1c1ccc(Sc2ccc([N+](=O)[O-])cc2)cc1`?
14-3-3 Bad inh: inactive; Mcl1 Bid PPI: inactive; NCF1 inh: inactive; Mcl1 Noxa PPI: 73; m-calpain inh: inactive

What do the screens show for `Cn1nc(-c2ccccc2)cc1NC(=O)c1cccs1`?
14-3-3 Bad inh: inactive; Mcl1 Bid PPI: inactive; NCF1 inh: inactive; Mcl1 Noxa PPI: inactive; m-calpain inh: inactive

How did O=c1oc2ccccc2cc1-c1csc(Nc2nc3c(F)cccc3s2)n1 do in these assays?
14-3-3 Bad inh: inactive; Bim-Mcl-1: inactive; Mcl1 Bid PPI: inactive; NCF1 inh: inactive; Mcl1 Noxa PPI: 70; m-calpain inh: inactive

Results for CC(Sc1ncc(C(F)(F)F)cc1Cl)C(=O)NCC1CCCO1 (stereo unspecified) ?
14-3-3 Bad inh: inactive; Bim-Mcl-1: inactive; Mcl1 Bid PPI: inactive; NCF1 inh: inactive; Mcl1 Noxa PPI: inactive; m-calpain inh: inactive

What do the screens show for `Cc1cc(C(=O)Nc2ccc3[nH]ccc3c2)no1`?
14-3-3 Bad inh: inactive; Mcl1 Bid PPI: inactive; NCF1 inh: inactive; Mcl1 Noxa PPI: inactive; m-calpain inh: inactive

Results for CC1CCC2(CC1)NC(=O)N(CC(=O)Nc1sc3c(c1C(N)=O)CCC3)C2=O (stereo unspecified) ?
14-3-3 Bad inh: inactive; Bim-Mcl-1: inactive; Mcl1 Bid PPI: inactive; NCF1 inh: inactive; Mcl1 Noxa PPI: 64.4; m-calpain inh: inactive

How did Cc1ccc(NC(=O)c2cc(-c3ccc(C)o3)nc3ccccc23)cc1 do in these assays?
14-3-3 Bad inh: inactive; Bim-Mcl-1: inactive; Mcl1 Bid PPI: inactive; NCF1 inh: inactive; Mcl1 Noxa PPI: inactive; m-calpain inh: inactive

Results for COCCn1c(=N)c(C(=O)NCCc2ccc(OC)cc2)cc2c(=O)n3cccc(C)c3nc21 ?
Bim-Mcl-1: inactive

How did O=C(CSc1ncnc2c1cnn2-c1ccccc1)Nc1ccccc1 do in these assays?
14-3-3 Bad inh: inactive; Bim-Mcl-1: inactive; Mcl1 Bid PPI: inactive; NCF1 inh: inactive; Mcl1 Noxa PPI: inactive; m-calpain inh: inactive

How did CCNC(=O)COC(=O)c1cc(-c2ccc(OC)cc2)nc2ccccc12 do in these assays?
14-3-3 Bad inh: inactive; Bim-Mcl-1: inactive; Mcl1 Bid PPI: inactive; NCF1 inh: inactive; Mcl1 Noxa PPI: inactive; m-calpain inh: inactive

How did Cc1ccc(NS(=O)(=O)c2cc([N+](=O)[O-])ccc2NNC(=S)Nc2cccc(Cl)c2)c(C)c1 do in these assays?
14-3-3 Bad inh: inactive; Bim-Mcl-1: inactive; Mcl1 Bid PPI: inactive; NCF1 inh: inactive; Mcl1 Noxa PPI: 88; m-calpain inh: inactive

How did O=C(Cc1ccc(F)cc1)Nc1nnc(SCC(=O)NC2CCCC2)s1 do in these assays?
14-3-3 Bad inh: inactive; Bim-Mcl-1: inactive; Mcl1 Bid PPI: 71.7; NCF1 inh: inactive; Mcl1 Noxa PPI: inactive; m-calpain inh: inactive

How did Cc1cccc(NC(=S)c2nc3ccccc3s2)c1 do in these assays?
14-3-3 Bad inh: inactive; Bim-Mcl-1: inactive; Mcl1 Bid PPI: 103.2; NCF1 inh: inactive; Mcl1 Noxa PPI: inactive; m-calpain inh: inactive

What do the screens show for `CCOC(=O)N1CCN(C(=O)c2ccccc2CCc2ccccc2)CC1`?
14-3-3 Bad inh: inactive; Bim-Mcl-1: inactive; Mcl1 Bid PPI: inactive; NCF1 inh: 87; Mcl1 Noxa PPI: inactive; m-calpain inh: inactive

Results for COc1ccc(/C=N/NC(=O)c2cc(O)c(O)c(O)c2)cc1Cn1cc([N+](=O)[O-])cn1 ?
14-3-3 Bad inh: inactive; Bim-Mcl-1: inactive; Mcl1 Bid PPI: inactive; NCF1 inh: inactive; Mcl1 Noxa PPI: 92.5; m-calpain inh: inactive

How did CCOc1ccc(-n2nc3c(=O)[nH]nc(C)c3c2C)cc1 do in these assays?
14-3-3 Bad inh: inactive; Bim-Mcl-1: inactive; Mcl1 Bid PPI: inactive; NCF1 inh: 57; Mcl1 Noxa PPI: inactive; m-calpain inh: inactive

How did CCCCCCC(=O)Oc1ccc(N2C(=O)CCC2=O)cc1 do in these assays?
14-3-3 Bad inh: inactive; Bim-Mcl-1: inactive; Mcl1 Bid PPI: inactive; NCF1 inh: inactive; Mcl1 Noxa PPI: 55; m-calpain inh: inactive

How did O=C(CN1CCN(c2ncccn2)CC1)NCc1ccccc1 do in these assays?
14-3-3 Bad inh: inactive; Bim-Mcl-1: inactive; Mcl1 Bid PPI: inactive; NCF1 inh: inactive; Mcl1 Noxa PPI: inactive; m-calpain inh: inactive

High-throughput results deposited in PubChem BioAssay by several laboratories.
